Hits are enriched below; roughly 28% of the tested compounds scored in any of these assays.
Pyk2 oligo antag: Pyk2 (human) oligomerization antagonism; z-score (the deposit names both 25 µM and 10 µM); Q293 cells, Pyk2 FERM NanoBiT luminescence; active compounds read low; Q14289; actives 0.83% (n = 99,000);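 active = Z-score of -3 or lower, scaled per plate to the spread of control and sample wells; inactive = z-score above -3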;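 note: negative z-score means lost luminescence so less FERM oligomerization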
Target sequence (Q14289 whole entry, looked up): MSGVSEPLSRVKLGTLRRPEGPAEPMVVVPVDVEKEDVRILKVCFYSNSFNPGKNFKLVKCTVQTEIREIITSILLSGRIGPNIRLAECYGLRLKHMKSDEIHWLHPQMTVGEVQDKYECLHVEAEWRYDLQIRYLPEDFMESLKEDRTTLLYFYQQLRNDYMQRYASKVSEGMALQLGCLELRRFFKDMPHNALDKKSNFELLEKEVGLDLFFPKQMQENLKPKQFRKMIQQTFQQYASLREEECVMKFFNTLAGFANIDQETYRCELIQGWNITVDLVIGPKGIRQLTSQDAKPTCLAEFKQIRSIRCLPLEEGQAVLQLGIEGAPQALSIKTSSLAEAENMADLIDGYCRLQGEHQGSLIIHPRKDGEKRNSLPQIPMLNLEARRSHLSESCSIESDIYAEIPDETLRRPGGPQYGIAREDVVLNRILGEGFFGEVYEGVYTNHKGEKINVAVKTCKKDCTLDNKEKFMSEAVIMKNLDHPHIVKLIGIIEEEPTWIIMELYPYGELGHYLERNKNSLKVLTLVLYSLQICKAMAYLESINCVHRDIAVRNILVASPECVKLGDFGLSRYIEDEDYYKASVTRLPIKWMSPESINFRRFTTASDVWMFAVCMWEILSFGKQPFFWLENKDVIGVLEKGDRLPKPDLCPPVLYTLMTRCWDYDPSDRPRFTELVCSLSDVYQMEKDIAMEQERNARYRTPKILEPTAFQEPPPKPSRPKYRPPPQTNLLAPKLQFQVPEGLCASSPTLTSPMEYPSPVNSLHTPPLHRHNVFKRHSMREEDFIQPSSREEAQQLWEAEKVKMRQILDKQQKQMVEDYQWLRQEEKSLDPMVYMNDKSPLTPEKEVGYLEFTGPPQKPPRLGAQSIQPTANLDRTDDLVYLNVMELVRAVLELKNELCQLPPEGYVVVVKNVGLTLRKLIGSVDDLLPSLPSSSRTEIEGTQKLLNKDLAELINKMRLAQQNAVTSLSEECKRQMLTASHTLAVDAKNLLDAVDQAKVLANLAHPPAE
CYP2C19 act: cytochrome P450 2C19 (human) activation; P33261; recombinant CYP2C19, luciferin-H EGE luminescence; active compounds read high; 0 = fully inhibited enzyme, 1 = untreated enzyme; activation factor at 5 µM; 96,000 tested, under 10 active; AID 1025;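 active = activation factor of at least 2 at 5 µM in the primary screen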;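 note: 0 = wells with 2.5 mM tranylcypromine and 1 = vehicle-only wells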
CYP2C9 inh: human CYP2C9 inhibition | actives 20% (n = 96,000) | inhibition, % at 5 µM | CYP2C9 Supersomes, luciferin-H conversion, luminescence;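 active = blocking of liver enzyme CYP2C9 beyond about 50% at 5 µM, limit read from the data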
CYP2C19 inh: inhibitors of human CYP2C19; CYP2C19 Supersomes, luciferin-H EGE luminescence, 30 min; P33261; inhibition, % at 5 µM; AID 778; actives 21% (n = 96,000);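 active = CYP2C19 inhibition above a set limit at 5 µM in the primary screen, cut at about 50% in these data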;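 note: plate controls were negative control wells for no effect and 2.5 mM tranylcypromine positive control for full effect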
CYP2C9 act: activators of human CYP2C9 | activation factor at 5 µM | P11712 | actives 1.4% (n = 96,000) | recombinant CYP2C9, luciferin-H conversion, luminescence; active compounds read high; factor 1 = untreated enzyme, 0 = blocked | AID 1024;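 active = activation factor of 2 or more for CYP2C9 at a 5 µM dose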;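 note: 0 = sulfaphenazole-blocked wells and 1 = vehicle-only wells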
Starred values were filed as active, the others as inactive; nt = no result given.

SMILES | Pyk2 oligo antag | CYP2C19 act | CYP2C9 inh | CYP2C19 inh | CYP2C9 act
CSC(=NNC(=O)c1ccc(O)cc1)SC | 0.81 | 0.9 | 10 | 10 | 0.9
CCc1ccccc1OCc1nnc(N)s1 | -0.12 | 0.6 | -26 | 35 | 1.3
COc1ccc(C(C)=O)cc1CSc1nnc(Nc2c(C)cccc2C)s1 | -0.93 | nt | nt | nt | nt
COc1ccc(C(OC(=O)c2cccs2)C(=O)NCC2CCCO2)cc1 (stereo not drawn) | -0.45 | 0.4 | 42 | 63* | 0.6
O=C(COc1ccccc1)NNc1c2ccccc2nc2ccccc12 | 0.11 | 0.8 | -222 | 15 | 3.2*
COc1ccc(C2=Nn3c(nnc3-c3ccco3)SC2)cc1OC | 0.46 | 0.6 | 57* | 37 | 0.4
COC(=O)c1cc(=O)n(Cc2ccc(OC)c(OC)c2)c(=Nc2ccc(F)cc2)s1 | nt | 1 | 9 | -1 | 0.9
COc1ccccc1CCNCc1ccc(OC)c(OCc2ccccc2)c1 | 1.2 | 0.6 | -17 | 42 | 1.2
COc1ncnc2c1N[C@@](C)(O)c1c(F)c(F)c(F)c(F)c1S2 | 0.84 | 0.1 | 29 | 86* | 0.7
CCSc1nnc(NC(=O)C2(C)Cc3ccccc3C(=O)O2)s1 (stereo not drawn) | -1.1 | 1 | 74* | -4 | 0.3
CCNC(=O)COC(=O)C1C(C(=O)OCC)=C(C)NC(C)=C1C(=O)OCC | 0.38 | 0.1 | 75* | 86* | 0.3
O=C(COC(=O)C1CC(=O)N(C2CCCCC2)C1)c1ccc(F)cc1 (stereo not drawn) | nt | 0.9 | 4 | 8 | 1
O=C(CSc1nnc(-c2ccncc2)n1CC1CCCO1)Nc1nccs1 (stereo not drawn) | -0.22 | nt | nt | nt | nt
CC(=O)N1CCN(c2ccccc2NC(=O)c2cc(Br)ccc2Cl)CC1 | 1.6 | 0.6 | 59* | 36 | 0.4
CCOc1ccccc1NC(=O)C(Sc1ccccc1)c1ccccc1 (stereo not drawn) | -2.1 | 0.6 | -24 | 40 | 1.2
CCc1cc2c(SCC(=O)c3ccccc3)ncnc2s1 | 0.73 | nt | nt | nt | nt
CCn1c(O)c(N=NC2=NC(=O)CS2)c2ccccc21 | -2 | 0.9 | 37 | 5 | 0.6
O=C(c1ccc(Br)o1)N1CCCc2ccccc21 | -0.58 | nt | nt | nt | nt
COc1ccc(Br)cc1C(=O)Nc1ccccc1-c1ccccc1 | -3.6* | 0.7 | 17 | 31 | 0.8
COCCn1c(SCC(=O)NCc2ccco2)nc2cccnc21 | 1.1 | 0.5 | -8 | 54* | 1.1
Cc1noc(NS(=O)(=O)c2ccc(NC(=O)Nc3ccc(Cl)c(Cl)c3)cc2)c1C | 0.81 | 1.2 | -20 | -19 | 1.2
Cc1[nH]c2ccccc2c1/C=C(\C#N)C(=O)NC(C)c1ccccc1 (stereo not drawn) | -1.4 | 0.9 | -111 | 15 | 2.1*
CSc1ccc(-c2nc(CSCC(=O)NCCCN3CCOCC3)c(C)o2)cc1 | 0.65 | 0.4 | 29 | 56* | 0.7
O=C(C1CCCCC1)N1CCN=C1SCc1cccnc1 | nt | 0 | 46 | 95* | 0.5
Cc1cc(C(F)(F)F)nn1CC(=O)NNC(=S)NCC(C)C | 1.2 | 0.7 | 0 | 32 | 1
SMILES | Pyk2 oligo antag | CYP2C19 act | CYP2C9 inh | CYP2C19 inh | CYP2C9 act
N#Cc1c(NCCN)nc(-c2ccco2)c2c1CCCC2 | 0.55 | 0.9 | 24 | 10 | 0.8
Cn1cc(SCC(=O)N2CCOCC2)c2ccccc21 | nt | 0.1 | -25 | 90* | 1.3
Cc1ccnc(NC(=O)c2ccc(N3C(=O)CCC3=O)cc2)c1 | 1.9 | 1.1 | -4 | -6 | 1
O=C(CSc1nc(Cc2ccccc2)nc2ccccc12)Nc1nc2c(s1)CCCC2 | 0.28 | 0.2 | 93* | 85* | 0.1
CCCc1nc(N)c(C#N)c(-c2ccco2)c1CC | 0.06 | 0.4 | 50* | 59* | 0.5
COc1ccccc1N1CCN(C(=O)c2ccc(CS(=O)(=O)c3ccccc3OC)o2)CC1 | 0.65 | 0.7 | 79* | 35 | 0.2
O=C(Nc1nc(-c2ccccc2)cs1)C1c2ccccc2Oc2ccccc21 | -2.2 | 0.9 | 72* | 12 | 0.3
CCN(CC)S(=O)(=O)c1cc(NC(=O)C(C)N(C)CC(=O)Nc2c(C)cccc2C)ccc1C (stereo not drawn) | 0.07 | nt | nt | nt | nt
